# Compound activity (PubChem)
# This is a sample that favours compounds with a hit; in the whole collection about 11% have one here.
# hNpr1 antagonist – Natriuretic polypeptide receptor (hNpr1) antagonism - Primary qHTS; HEK293 hNpr1 GloSensor cGMP, ANP-stimulated luminescence; Potency, µM (series often up to 46.3 µM), without a hit: at the highest dose activity change, negative = inhibition, actives largely listed as inhibitors; 1.6% of 76,000 active; AID 1347048, 2019; calls by dose curve; further: nearly all actives have a fitted effect of over 60% in size
#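 HEK293 cells stably expressing human Npr1 and cGMP GloSensor pGS-40F, loaded 2 h with 2% GloSensor reagent, given compound 30 min at room temperature. Luminescence read before and 20 min after 0.1 nM hNppA.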
# Luciferase inh – Firefly luciferase inhibition profiling of diverse chemical library using quantitative high-throughput screening | Potency, µM (top dose mostly 115 µM), actives largely listed as inhibitors | Luciferin 4-monooxygenase (Photinus pyralis), P08659 | 2.5% of 76,000 active | purified P. pyralis luciferase, luminescence, biochemical; further: nearly all actives have a fitted effect of over 65% in size
# Target sequence (P08659 whole entry, looked up): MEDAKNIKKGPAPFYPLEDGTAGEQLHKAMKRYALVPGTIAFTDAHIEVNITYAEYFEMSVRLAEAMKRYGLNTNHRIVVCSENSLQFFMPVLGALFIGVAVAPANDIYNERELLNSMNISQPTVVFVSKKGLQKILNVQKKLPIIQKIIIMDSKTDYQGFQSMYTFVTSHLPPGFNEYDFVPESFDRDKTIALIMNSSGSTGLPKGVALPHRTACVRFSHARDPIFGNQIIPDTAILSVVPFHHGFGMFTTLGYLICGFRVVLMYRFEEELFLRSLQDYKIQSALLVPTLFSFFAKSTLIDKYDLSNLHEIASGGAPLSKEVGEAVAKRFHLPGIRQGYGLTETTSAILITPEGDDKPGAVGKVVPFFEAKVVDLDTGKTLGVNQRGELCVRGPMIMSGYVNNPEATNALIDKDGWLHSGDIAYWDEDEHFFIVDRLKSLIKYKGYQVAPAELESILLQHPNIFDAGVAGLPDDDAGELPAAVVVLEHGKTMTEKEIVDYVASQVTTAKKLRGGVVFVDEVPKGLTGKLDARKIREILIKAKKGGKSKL
#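 Biochemical qHTS: compound (6-point titration) added to 10uM D-luciferin plus 10uM ATP in Tris acetate pH 7.5 buffer with Mg, Tween-20 and BSA, then purified enzyme at 10nM; light output imaged.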
# HEK293 tox – Cytotoxic Profiling in HEK 293 Cell Line of Diverse Libraries Using Quantitative High-Throughput Screening. HEK 293 viability, ATP luminescence (CellTiter-Glo), 48-72 h. Potency, µM (titrated, usually from 115 µM), for inactives: top-dose activity change, negative = cytotoxicity, hits mostly inhibitors. 6.6% of 94,000 active. AID 1345083, 2018; further: nearly all actives have a fitted effect of over 60% in size
#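 ATP-coupled CellTiter-Glo luminescence served as viability read-out, recorded 10 min after reagent addition at room temperature. HEK 293 cells, 250 cells/well, had been incubated with pintool-transferred compound for 48 or 72 hr at 37 degree Celsius.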
# 3T3 cytotox – Cytotoxic Profiling in NIH 3T3 Cell Line of Diverse Libraries Using Quantitative High-Throughput Screening; Potency, µM (top dose mostly 96.7 µM), inactives show top-dose activity change, negative = cytotoxicity, actives largely listed as inhibitors; NIH 3T3 viability, CellTiter-Glo ATP luminescence, 48-72 h; 4.3% of 94,000 active; AID 1345082, 2018; further: nearly all actives have a fitted effect of over 55% in size
#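 First NIH 3T3 cells are plated at 400 cells/well; next compound is pinned in; then plates incubate 48 or 72 hr at 37 °C; finally CellTiter-Glo is added and luminescence read after 10 min.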
# Active calls of the source: *; i = inactive; u = inconclusive; x = not tested or not shown; ! = not confirmed by another sample; [ ] = another dose, or the depositor's remark. Unless noted, the call rests on the fitted dose curve; in most records, active means well fitted curve in the direction sought with a large enough effect; inconclusive means small, poorly fitted or top-dose-only effect, or another doubt; inactive means no such curve, though single readings can be large; an effect the other way counts as inactive or inconclusive. On the % scale 0 is the no-effect control and ±100 the full control effect; potency means the concentration at half of the fitted maximal effect.
SMILES,hNpr1 antagonist,Luciferase inh,HEK293 tox,3T3 cytotox
COc1ccc(-c2nc(C)nc3c2CN(C(=O)C2CC2)CC3)cc1,x,x,-11%[172 µM],-16%[138 µM]
COc1ccc(-c2nc(C(C)C)nc3c2CCN(C(=O)Cc2ccc(F)cc2)CC3)cc1,9%,i,u,u
Cc1c(CN2CCCC(C(=O)Nc3cccc(-c4cc5ccccc5[nH]4)c3)C2)cnn1C (stereo not drawn),-25%,i,20µM*,8.9µM*
Cc1ccc(S(=O)(=O)NC[C@H]2O[C@H](Cc3cc(COc4ccccc4)on3)CC[C@@H]2O)cc1,-24%,i,u,u
COc1ccc(-c2cc(N3CCC(NC(=O)c4ccncc4)C3)n[nH]2)cc1 (stereo not drawn),2%,u,u,-24%
Cc1cccc(-c2noc(CCC(=O)N3CCC(C)(c4noc(C)n4)CC3)n2)c1,-12%,i,45µM*,u
Cc1cccc(-c2noc([C@@H]3C[C@@H](O)CN3Cc3ccccn3)n2)c1,-25%[70.6 µM],50µM*,u,-27%[138 µM]
COc1ccc(CN2C[C@H]3CN(Cc4c[nH]c5ccccc45)CCN3C2=O)cc1,-5%[70.6 µM],i,100µM*,u
COc1ccccc1-c1cc(-c2cccnc2)c2cncn2c1,-3%[70.6 µM],i,u,u
Cc1ccc(CN2CCC3(CC2)CC(c2cccnc2)=NO3)cc1,-17%[70.6 µM],i,79µM*!,u
COC1C(=O)N(c2cccc(F)c2)C12CCN(S(=O)(=O)Cc1ccccc1F)CC2 (stereo not drawn),-25%,i,40µM*,-18%
O=C(O)CCCC(=O)N1Cc2ccccc2CC2(CCCN(Cc3ccncc3)C2)C1 (stereo not drawn),x,x,2%,-16%
COc1ccccc1-c1ccnc(N[C@H]2CO[C@H]3[C@@H]2OC[C@@H]3NS(=O)(=O)c2ccc(NC(C)=O)cc2)n1,u,i,u,u
CC(C)(N)C(=O)N1CCN(c2nc(-c3ccccc3)nc3c2CCC3)CC1,-1%,i,50µM*,u
Cc1ccc(CN2C(=O)COC[C@H]2C(=O)Nc2ccccc2F)cc1,x,x,i,-12%
COc1ccc([C@H]2C[C@@H](O)[C@@H](O)[C@@H]2NS(=O)(=O)c2ccc(C(F)(F)F)cc2)cc1,2%[70.6 µM],i,100µM*,-28%[174 µM]
CN1CC(=O)N(c2ccccc2F)Cc2c(NCCc3ccccc3)ncnc21,0%,i,45µM*,u
CCCC(=O)Nc1cc(C2CC2)nn1C,x,x,2%[230 µM],-18%[174 µM]
Cc1c(-c2ccccc2F)[nH]c2ccc(CNC(=O)CCN3CCCO3)cc12,-15%,16µM*,u,u
CCCCNC(=O)CC(c1cccc([N+](=O)[O-])c1)c1c[nH]c2ccccc12 (stereo not drawn),-18%,i,u,u
Cc1nn2c(c1-c1ccccc1OCc1ccccc1)N(C(=O)C1CCOCC1)CCC2,-20%[70.6 µM],i,u,u
CC(C)(O)CCc1cccc(C(=O)NCCNc2cccnc2)c1,-6%,i,32µM*,u
O=C(Nc1ccc2ncnc(N3CCCCC3)c2c1)c1cc(F)cc(F)c1,u,i,u,u
COCc1nc(-c2ccc(OC3CCN(C(=O)NCc4ccc(F)cc4)C3)cc2)no1 (stereo not drawn),u,i,u,u
CN1Cc2ccc(Nc3ccccc3)nc2C(C)(C(=O)NCc2ccc3c(c2)OCO3)C1 (stereo not drawn),-15%[70.6 µM],i,79µM*,50µM*
SMILES,hNpr1 antagonist,Luciferase inh,HEK293 tox,3T3 cytotox
O=C([C@H]1CCCN1[S+](=O)([O-])c1cccs1)N1CCC(N2CCOC2=O)CC1,x,x,i,1%
O=C(Nc1cccs1)N1CCNc2cnc(Nc3cccc(C(F)(F)F)c3)nc2C1,-5%[70.6 µM],i,79µM*,79µM*
Cc1cc(C)n(CCC(=O)N2c3ccccc3CC2c2noc(C3CCOCC3)n2)n1 (stereo not drawn),-29%,25µM*,u,u
CN1CCN(c2ccc3ncc(Nc4ccccc4-c4ccccc4)n3n2)CC1,u,i,40µM*,25µM*
COc1ccc(C(=O)N[C@@H]2CN(Cc3ccccc3)C[C@H]2CN(C)C)cn1,x,x,u,32µM*
COCC(=O)N1CC(N2C(=O)c3c(c(C)nn3-c3ccccc3)C2C2CC2)C1 (stereo not drawn),x,x,-14%[172 µM],112µM*
COc1ccc2nc3n(c2c1)[C@@H](CNC(C)C)COC3,1%[70.6 µM],i,-14%[230 µM],100µM*
CSc1ccc(CNC(=O)c2cc3c(=O)[nH]c(C)cn3n2)cc1,9%,13µM*,-9%,-25%
CC(=O)N1CCN(C(=O)c2cc(-c3cccc(C(F)(F)F)c3)nc3c2cnn3C)CC1,x,x,-19%,u
O=C(Nc1cncnc1)C1CCCN1c1nc2ncccc2o1 (stereo not drawn),x,x,-11%[172 µM],-19%[138 µM]
CC(=O)N1CCC(c2nn(-c3ccccn3)c(=O)[nH]2)CC1,x,x,-11%[172 µM],1%[138 µM]
CC1=C[C@@H](CNS(=O)(=O)c2ccc(Cl)cc2)[C@H](C(C)C)C[C@H]1CC(=O)N1CCOCC1,u,i,u,32µM*
CC1(C(=O)NCc2ccc(F)cc2)COCc2cnc(Nc3ccccc3)nc21 (stereo not drawn),u,i,79µM*,u
CCn1nccc1C(=O)N1CCC2(CC1)CC(N(Cc1ccccc1)C1CC1)CCO2 (stereo not drawn),-29%,i,45µM*,-21%
COc1ccccc1-c1cccc(CN2CCC(NC(=O)Nc3ccc(C)c(F)c3)CC2)c1,x,x,10µM*,20µM*
COc1ccc(-c2nc(-c3c(C)noc3C)cc3c2cc(C)n3CCN(C)C)cn1,-10%[70.6 µM],i,79µM*,u
O=C(c1ccc(C(F)(F)F)cc1)N1CCCN(c2ccnc3ccnn23)CC1,x,x,22µM*,u
COc1ccc(CN2C=C(C(=O)OCc3noc(-c4cccc(F)c4)n3)C(C)=NS2(=O)=O)cc1,0%,i,-26%,-43%
CN(CCc1noc(C2CN(Cc3cccc(C#N)c3)C2)n1)C(=O)C1CCOCC1,x,x,-25%,-28%
COc1cccc(C(O)c2nc(C(=O)NCc3ccco3)c(C)o2)c1 (stereo not drawn),-5%[70.6 µM],i,-41%[172 µM],u
CCc1ccc(C(=O)N2CCC(c3cc(-c4cccc(OC)c4)n[nH]3)CC2)cc1,u,i,45µM*,u
COCCNC(=O)[C@@H]1C[C@@H](c2ccc(F)cc2)N([S+](=O)([O-])c2ccccc2)C1,1%[70.6 µM],i,-6%[172 µM],u
Cc1cnc(-c2cccnc2)n1CC1CCCN(C(=O)NC2CCCCC2)C1 (stereo not drawn),x,x,-1%,-8%
CC(C)(Oc1nn(Cc2cccc(Cl)c2)c2ccccc12)C(=O)NCc1cnccn1,-23%[70.6 µM],i,89µM*,u
